Experimental findings from PubChem BioAssay (NCI) are described below.

The structures appear in SMILES notation. The panel holds about 83,000 compounds, 20% with a hit somewhere; the sample as a whole holds those more often.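 Plates (96-well) were seeded with cells, treated with compound at one concentration, and incubated for 48 hours before percent growth was determined.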 Unmarked numbers belong to inactive results. Active and inactive are the calls of the source. How the source made its calls: active means growth percent below 10; inactive means the rest.

The assay relates to UACC-257 melanoma. Description: NCI-60 one-dose screen, 48 h (100 = growth as untreated, 0 = no growth, -100 = all killed). The following applies: 10 µM unless noted.
Turning to `O=C(Nc1cccc2ccccc12)c1cc2ccccc2cc1O`, the growth is 5.69% (active).
On to `COc1cc2c(O)n(CCCN3CCOCC3)c3c4cnc5cccc(c(=O)c3c2cc1OC)c54`, for which the growth was 44%.
As for `C#CCNC(=O)CC[C@@H](C)[C@H]1CC[C@H]2[C@@H]3CC[C@@H]4CC(=O)CC[C@]4(C)[C@H]3CC[C@]12C`, the figure is -0.129% [100 µM] (active); as for `COc1ccc(NC(=O)Nc2ccc(-c3cccnc3)cc2N2CCC(CO)CC2)cc1`, 46.6%; as for `CC1(C(=O)O)CCC(N)(C(=O)O)C1(C)C` (centres undefined), 121%.
For `COc1ncc(-c2ccc3nccc(C#CCCCCC(=O)NO)c3c2)cc1NS(=O)(=O)c1ccc(F)cc1F`, the growth is -16.4% (active).
As to `O=C(O)CC1CCCCC1c1ccccc1` (centres undefined), the growth is 112%.
Consider `CC(C)=CC/C=C(/C)[C@H]1CC[C@]2(C)[C@@H]1CC[C@@H]1[C@@]3(C)CCC(=O)NC(C)(C)[C@@H]3CC[C@]12C`, for which the growth is 14.8% [100 µM].
Take `Cc1nc(Cl)c2c(n1)N(C)c1ccc(Cl)cc1C(C)C2` (centres undefined): the growth was 88%.
For the compound `Cc1ccc(N)c(O)c1`, the growth was 80.6%.
With `Nc1ccc(Cl)c([N+](=O)[O-])c1`, the growth was 95.1%.
As for `O=[N+]([O-])c1cccc(N=NNc2cccc([N+](=O)[O-])c2)c1`, the figure is 103%.
For `C=C(C)[C@@H]1CC[C@]2(C)[C@H](CC[C@@H]3[C@@H]([C@@](C)(O)CCC=C(C)C)CC[C@]32C)[C@@]1(C)CCC(=O)N1CCN(C)CC1`, the growth was -59.9% [100 µM] (active).
Regarding `Cn1cc(-c2noc(C(=O)c3cn(C)c4ncc(Br)cc34)n2)c2ccccc21`, the growth was 96.7%.
